# High-throughput results deposited in PubChem by several laboratories.
# Peg3 prom inh-1 = Peg3 promoter-driven luciferase inhibitors, primary screen, cell-based, HeLa, luciferase luminescence. HeLa PEG-Prom luciferase reporter, overnight. inhibition, % at 20 µM. 360,000 compounds, 1.7% hits. AID 588405, 2011;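 active = inhibition of at least 50% at 20 µM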
# TRPM1 prom inh = inhibitors of MITF-dependent TRPM1 promoter reporter, primary screen, cell-based, SK-MEL-5, single point, luciferase | SK-MEL-5 TRPM1 promoter luciferase, 24 h | inhibition, % at 12.5 µM | 330,000 compounds, 0.83% hits;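 active = mean inhibition across replicates of 60% or more, whatever share of single replicates reaches that level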
# EBV LMP1 NFkB = EBV LMP1-driven NF-kappaB luciferase reporter inhibitors, primary screen, cell-based, luminescence, single point | LMP1-induced NF-kappaB luciferase reporter cells | inhibition, % at 12.5 µM | 350,000 compounds, 0.69% hits | AID 504558, 2011; in the data active = inhibition above about 41%;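 also: 0% = neutral control wells and 100% = reference inhibitor control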
# CF NFkB block = inhibitors of PAF-induced NF-kB signaling, primary screen, cell-based, GFP fluorescence, uHTS | KKLEB NF-kB-GFP reporter, GFP fluorescence overnight | inhibition, % at 5 µM | 360,000 compounds, 0.86% hits;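 active = at least 50% inhibition at 5 µM, scaled per plate between neutral and stimulator controls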;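 also: PAF is a Pseudomonas aeruginosa culture filtrate used as stimulus; plate controls were PAF-stimulated DMSO wells for no effect and unstimulated DMSO wells for full effect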
# Shn3 inh set2 = reduction of Shn3 3'UTR firefly luciferase signal, primary screen, Schnurri-3 inhibitor project, cell-based, Clone20 osteoblasts, set 2; Clone20 osteoblast Shn3 3'UTR firefly luciferase, 24 h; 360,000 compounds, 0.52% hits; inhibition, % at 12.5 µM;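 active = mean inhibition of at least 75% with every replicate also reaching 75%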;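 also: 0% = median of neutral control wells and 100% = pilot-screen positive control compound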
# KKLEB cytotox = cytotoxicity in KKLEB CF airway cells, primary screen, cytotoxicity control for CF NF-kB inhibitor project, cell-based, uHTS, fluorescence assay plates. activity change (cytotoxicity), % at 5 µM. AID 602141, 2011. KKLEB CF airway cells viability, ATPlite luminescence, overnight; stronger effect = lower value; cells stimulated with P. aeruginosa culture filtrate. 360,000 compounds, 0.36% hits;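 active = corrected activity change at or below -50% at 5 µM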
# Peg3 prom inh-2 = Peg3 promoter reporter inhibitors, retest, confirmation, cell-based, HeLa, luciferase reporter, single concentration; shares compounds with Peg3 prom inh-1; HeLa PEG-Prom luciferase reporter, luminescence, overnight; inhibition, % at 20 µM; 1,300 compounds, 84% hits; AID 602417, 2012;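 active = at 20 µM dose, 40% or more inhibition averaged across four replicates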
# * = called active by the depositor; x = no result given. Compounds with a hit are over-represented: about 2.9% of the library has one in this group of screens.
SMILES,Peg3 prom inh-1,TRPM1 prom inh,EBV LMP1 NFkB,CF NFkB block,Shn3 inh set2,KKLEB cytotox,Peg3 prom inh-2
O=C(Cn1cc(COc2ccc3ccccc3c2)nn1)NS(=O)(=O)c1cccc(OC(F)F)c1,-9.3,x,x,-22.9,2.5,0.2,x
NS(=O)(=O)c1ccc(CCNC(=O)c2cc(-c3cccs3)nc3ccccc23)cc1,53.9*,8.3,-5.0,-16.0,7.4,0.0,41.1*
C/C(=N\NC(=O)c1n[nH]c2c1CCC2)c1cccs1,93.9*,65.2*,74.1*,14.7,72.1,-24.8,71.7*
CC1CCCC(C)N1C(=O)COC(=O)c1cc(=O)[nH]c2ccccc12 (centres undefined),-25.4,-6.6,8.9,7.6,8.1,-1.3,x
C/C(=N\NC(=O)c1cc(C2CC2)nc2ccccc12)c1ccc(O)cc1O,55.7*,58.3,18.3,-19.9,68.9,-7.7,65.0*
COc1ccc(C2c3ccc4ccccc4c3Oc3ncn(CCO)c(=N)c32)cc1OC (centres undefined),59.8*,-11.1,-3.1,39.1,5.3,-4.9,81.9*
O=c1c2ccccc2oc2cc(C#CC3(O)CCCCC3)ccc12,60.2*,49.2,10.6,4.5,41.6,-42.5,58.6*
C/C(=N\Nc1nc2ccccc2s1)c1ccc(Br)s1,-86.1,7.6,-12.7,-2.9,28.7,-14.6,x
CCCCNc1nc(=S)n(-c2ccccc2)c(C)c1C(C)=O,113.7*,64.3*,6.5,7.4,-9.4,1.5,93.8*
Cc1cccc(S(=O)(=O)NC(=O)C2(C)CCN2C(=O)Cc2cccs2)c1 (centres undefined),-1.1,x,x,13.5,3.6,-2.3,x
Cc1cc(=O)[nH]c(N=N/C(=N/Nc2ccc(O)cc2)c2ccccc2)n1,-235.3,-27.6,-10.7,5.2,-36.8,0.0,x
Cc1ccc(-c2cn3nc(C)c(C)nc3n2)cc1,59.5*,63.8*,63.5*,-19.7,52.0,2.8,45.8*
CCCCCCCCCCCCCCCC(O)C[N+](C)(C)CCO (centres undefined),103.8*,3.5,-7.0,54.3*,28.7,-61.7*,86.5*
CCN1C/C(=C/c2ccc(N3CCOCC3)cc2)C(=O)/C(=C/c2ccc(N3CCOCC3)cc2)C1,101.2*,93.1*,-68.6,-16.7,65.5,2.6,97.1*
CCN(CCN(C)C)C(=O)C1CCN(S(=O)(=O)c2c(C)noc2/C=C/c2ccccc2F)CC1,90.0*,44.6,-6.8,12.8,-8.0,-4.3,51.2*
COc1cc(CCc2ccccc2)c(C(=O)O)c(O)c1CC=C(C)C,13.9,-1.2,9.9,45.3,-2.9,7.2,x
CC(=O)N(CC(=O)N(CC(=O)O)c1ccc(Cl)cc1)c1ccc(Cl)cc1,-8.9,0.9,-6.9,-3.6,-18.9,0.4,x
COCCNC(=O)/C(C#N)=C/C=C/c1ccccc1[N+](=O)[O-],52.5*,51.0,-93.6,-35.9,51.9,0.0,14.3
COc1cc(NS(C)(=O)=O)ccc1Nc1c2ccccc2nc2ccccc12,101.9*,78.5*,57.4*,-118.9,91.7*,10.1,93.3*
N/C(=N\OC(=O)c1ccc(Cl)cc1Cl)c1ccccn1,68.3*,33.0,56.1*,-11.8,63.3,-67.5*,12.0
CCCCC1(COC(=O)CCC(=O)O)C(=O)N(c2ccccc2)N(c2ccccc2)C1=O,-6.0,-20.6,3.1,-3.5,-8.7,-0.5,x
Cc1cccc(NC(=O)c2nc[nH]c2C(=O)N[C@@H](C)CO)c1,-4.3,x,7.2,-22.1,-2.9,5.2,x
